Experimental data from PubChem BioAssay.
Calls of active or inactive are those of the source.

What was measured:
[1] = binders of probe aFSTL3 on microarray, primary screen, stem cell growth factor project, biochemical, small-molecule microarray, fluorescence 635/667 (AID 1064); conditions: higher = more signal;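 also: measures binding of the biotinylated anti-FSTL3 antibody to printed compounds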
[2] = binders from COS7 lysate, DM2A8 probe, primary screen, torsin A project, cell lysate, small-molecule microarray, fluorescence 635/667 (AID 1065); conditions: higher = more signal, COS7 lysate expressing mutant human TOR1A
[3] = binders of probe aFGF2 on microarray, primary screen, stem cell growth factor project, biochemical, small-molecule microarray, fluorescence 635/667 (AID 1067); conditions: higher = more signal;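 also: measures binding of biotinylated aFGF2 protein to printed compounds on slides; z-score merges feature fluorescence and signal-to-noise across triplicate slides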
[4] = binders of probe aFGF10 on microarray, primary screen, stem cell growth factor project, biochemical, small-molecule microarray, fluorescence 635/667 (AID 1071); conditions: higher = more signal;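 also: score merges 667 nm spot intensity and signal to noise from triplicate slides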
[5] = target: Neurogenic locus notch homolog protein 2 (Homo sapiens) (UniProt Q04721); assay: Notch2 binders on small-molecule microarrays, primary screen, biochemical, small-molecule microarray, 635 nm fluorescence, stem cell growth factors (AID 1073); conditions: Notch2 binding, higher = more signal
[6] = target: Pro-neuregulin-1, membrane-bound isoform (Homo sapiens) (UniProt Q02297); assay: NRG1 binders on small-molecule microarrays, primary screen, psychiatric disease protein project, biochemical, small-molecule microarray, fluorescence 635/667 (AID 1075); conditions: NRG1 binding, 635 nm fluorescence, higher = more signal;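 also: score combines 667 nm spot fluorescence with signal to noise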
[7] = tested on: Neuregulin-1 EGF-like domain; assay: binders of neuregulin-1 EGF-like domain, primary screen, biochemical, small-molecule microarray, 635 nm fluorescence (AID 1081); conditions: small-molecule microarray binding, higher = more signal;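 also: binding of the protein to compounds printed on small-molecule microarray slides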
[8] = FRG1 promoter luciferase signal modulators, primary screen, FRG1 inhibition for FSHD, cell-based, C2C12 myotubes, firefly/Renilla luciferase, luminescence (AID 1084); conditions: higher = more signal, called active from +8 up or from −8 down
[9] = binders of probe aFST on microarray, primary screen, stem cell growth factor project, biochemical, small-molecule microarray, fluorescence 635/667 (AID 1086); conditions: higher = more signal;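 also: score merges 667 nm fluorescence with signal-to-noise of each printed compound spot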
[10] = binders of probe aHhip on microarray, primary screen, stem cell growth factor project, biochemical, small-molecule microarray, fluorescence 635/667 (AID 1087); conditions: higher = more signal;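 also: score merges spot fluorescence at 667nm with spot signal to noise ratio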

Chain of Neurogenic locus notch homolog protein 2 (Homo sapiens) (Q04721 whole entry, looked up, canonical isoform): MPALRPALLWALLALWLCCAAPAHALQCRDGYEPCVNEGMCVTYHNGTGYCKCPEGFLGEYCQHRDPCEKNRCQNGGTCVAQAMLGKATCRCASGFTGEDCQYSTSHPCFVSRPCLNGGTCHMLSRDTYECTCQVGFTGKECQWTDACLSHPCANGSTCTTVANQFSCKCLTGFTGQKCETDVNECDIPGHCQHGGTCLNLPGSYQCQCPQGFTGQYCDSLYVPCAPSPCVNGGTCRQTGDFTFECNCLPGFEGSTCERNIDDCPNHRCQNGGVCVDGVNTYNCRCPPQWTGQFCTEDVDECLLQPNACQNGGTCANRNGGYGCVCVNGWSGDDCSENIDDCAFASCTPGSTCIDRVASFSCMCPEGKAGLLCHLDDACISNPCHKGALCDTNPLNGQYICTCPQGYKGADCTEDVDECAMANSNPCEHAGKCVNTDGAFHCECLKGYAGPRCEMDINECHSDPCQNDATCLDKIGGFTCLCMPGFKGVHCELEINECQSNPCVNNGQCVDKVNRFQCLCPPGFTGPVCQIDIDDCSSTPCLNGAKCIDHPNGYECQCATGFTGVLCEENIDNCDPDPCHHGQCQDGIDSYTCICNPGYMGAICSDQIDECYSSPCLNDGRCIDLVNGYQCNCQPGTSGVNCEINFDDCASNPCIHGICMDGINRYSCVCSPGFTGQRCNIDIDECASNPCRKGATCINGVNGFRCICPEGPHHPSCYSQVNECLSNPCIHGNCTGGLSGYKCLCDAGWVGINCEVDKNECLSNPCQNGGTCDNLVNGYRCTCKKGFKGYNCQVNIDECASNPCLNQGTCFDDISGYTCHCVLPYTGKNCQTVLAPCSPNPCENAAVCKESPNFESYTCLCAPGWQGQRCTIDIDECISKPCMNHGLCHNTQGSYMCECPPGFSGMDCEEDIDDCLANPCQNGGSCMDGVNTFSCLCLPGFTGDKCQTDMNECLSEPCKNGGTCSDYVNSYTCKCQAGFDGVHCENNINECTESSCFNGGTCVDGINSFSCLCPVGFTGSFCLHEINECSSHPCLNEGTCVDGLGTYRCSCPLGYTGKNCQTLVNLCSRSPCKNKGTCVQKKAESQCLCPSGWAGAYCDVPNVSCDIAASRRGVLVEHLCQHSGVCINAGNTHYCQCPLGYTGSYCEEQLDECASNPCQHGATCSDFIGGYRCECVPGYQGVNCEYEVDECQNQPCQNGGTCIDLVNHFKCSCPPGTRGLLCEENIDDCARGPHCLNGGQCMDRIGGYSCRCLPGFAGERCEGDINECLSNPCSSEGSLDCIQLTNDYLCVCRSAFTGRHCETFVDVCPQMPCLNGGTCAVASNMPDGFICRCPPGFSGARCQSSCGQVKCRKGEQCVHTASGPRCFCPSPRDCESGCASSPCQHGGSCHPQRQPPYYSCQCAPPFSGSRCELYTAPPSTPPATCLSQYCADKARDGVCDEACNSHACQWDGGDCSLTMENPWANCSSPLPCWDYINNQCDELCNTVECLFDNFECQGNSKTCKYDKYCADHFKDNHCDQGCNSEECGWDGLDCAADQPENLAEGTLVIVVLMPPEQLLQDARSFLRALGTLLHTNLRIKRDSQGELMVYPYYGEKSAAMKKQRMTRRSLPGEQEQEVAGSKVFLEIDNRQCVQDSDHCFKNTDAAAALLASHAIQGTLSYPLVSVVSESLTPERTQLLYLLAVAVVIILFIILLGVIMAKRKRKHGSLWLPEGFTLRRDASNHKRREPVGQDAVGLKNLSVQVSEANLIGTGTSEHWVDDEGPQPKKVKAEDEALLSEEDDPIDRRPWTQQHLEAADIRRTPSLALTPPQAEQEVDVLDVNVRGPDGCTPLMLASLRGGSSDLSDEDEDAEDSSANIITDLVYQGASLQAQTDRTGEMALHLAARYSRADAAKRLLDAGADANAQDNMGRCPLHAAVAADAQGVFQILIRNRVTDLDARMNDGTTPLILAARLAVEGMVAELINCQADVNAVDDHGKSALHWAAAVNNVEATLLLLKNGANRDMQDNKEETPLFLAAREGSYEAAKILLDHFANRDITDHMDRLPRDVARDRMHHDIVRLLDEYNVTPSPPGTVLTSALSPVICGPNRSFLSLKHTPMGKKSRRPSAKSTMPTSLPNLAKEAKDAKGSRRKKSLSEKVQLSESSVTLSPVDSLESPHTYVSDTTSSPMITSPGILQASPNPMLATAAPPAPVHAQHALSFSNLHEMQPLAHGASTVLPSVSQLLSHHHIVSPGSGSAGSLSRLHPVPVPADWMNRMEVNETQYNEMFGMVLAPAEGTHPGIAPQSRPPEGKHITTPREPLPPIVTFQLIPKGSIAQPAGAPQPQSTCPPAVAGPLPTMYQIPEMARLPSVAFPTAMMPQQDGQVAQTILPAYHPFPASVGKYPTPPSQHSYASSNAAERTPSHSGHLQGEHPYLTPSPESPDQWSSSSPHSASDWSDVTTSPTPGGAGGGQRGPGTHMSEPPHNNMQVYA
Chain of Pro-neuregulin-1, membrane-bound isoform (Homo sapiens) (Q02297 whole entry, looked up, the tested form may be a part, canonical isoform): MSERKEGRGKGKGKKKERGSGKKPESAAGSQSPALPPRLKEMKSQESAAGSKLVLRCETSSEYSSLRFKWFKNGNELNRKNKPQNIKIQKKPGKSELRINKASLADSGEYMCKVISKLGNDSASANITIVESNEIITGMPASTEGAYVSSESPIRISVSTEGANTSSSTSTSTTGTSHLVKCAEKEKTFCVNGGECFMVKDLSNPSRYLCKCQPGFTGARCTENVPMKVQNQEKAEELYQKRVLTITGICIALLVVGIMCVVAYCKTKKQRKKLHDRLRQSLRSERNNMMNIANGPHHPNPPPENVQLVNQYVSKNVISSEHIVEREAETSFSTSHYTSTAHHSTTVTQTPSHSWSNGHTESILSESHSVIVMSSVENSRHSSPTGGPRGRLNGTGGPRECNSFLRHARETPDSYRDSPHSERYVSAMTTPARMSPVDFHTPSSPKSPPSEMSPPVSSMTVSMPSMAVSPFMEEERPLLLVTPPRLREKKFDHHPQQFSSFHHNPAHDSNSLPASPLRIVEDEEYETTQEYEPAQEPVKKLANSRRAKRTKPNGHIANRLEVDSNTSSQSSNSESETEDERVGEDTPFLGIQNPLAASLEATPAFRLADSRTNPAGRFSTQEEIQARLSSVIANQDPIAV

SMILES | composite z-score [1] | composite z-score [2] | composite z-score [3] | composite z-score [4] | composite z-score [5] | composite z-score [6] | composite z-score [7] | z-score [8] | composite z-score [9] | composite z-score [10]
CC(C)=CCCC(C)=CC(O)C1C=CC2C(=O)N(C)C(=O)C2N1Nc1ccccc1 (stereo not given) | 0.0019 | 0.708 | 0.231 | 0.942 | 1.6 | 1.72 | 1.2 | -1.04 (inactive) | 1.24 | -0.159
[N-]=[N+]=Nc1ccccc1[C@H]1OC(c2ccc(OCCCO)cc2)=N[C@@]1(CCS(=O)(=O)c1ccccc1)C(=O)NCC(O)CO (stereo not given in full) | 0.408 | 0.652 | 0.0367 | 0.543 | 1.35 | 1.75 | 1.3 | 5.85 (inactive) | 1.1 | -0.283
CCC(CC)C(O)C1C=CC2C(=O)NC(=O)C2N1Nc1ccccn1 (stereo not given) | -0.164 | 0.247 | 0.0119 | 0.368 | 0.795 | 0.675 | 1.12 | 0.32 (inactive) | 0.305 | 0.0139
COc1ccc([Si](C)(C)[C@H]2[C@H](CCO)O[C@@]3(C(=O)N(Cc4ccc(N(C=O)c5ccccc5)cc4)c4ccccc43)[C@@H]2C)cc1 | -0.151 | -0.177 | -0.0602 | 0.143 | -0.285 | 0.799 | 0.606 | -4.11 (inactive) | -0.267 | -0.249
O=C1N[C@@H](Cc2ccccc2)C(=O)N2[C@@H]1C[C@@H](C(=O)O)[C@H]2c1cccc(OCCO)c1 | 0.0693 | 0.571 | 0.0127 | 0.801 | 0.399 | 1.54 | 1.38 | 9.18 (active) | 0.166 | -0.0237
CN1C(=O)C2C=CC(C(O)c3ccco3)N(Nc3ccccc3)C2C1=O (stereo not given) | 0.034 | 0.438 | 0.0772 | 0.321 | 1.06 | 1.51 | 1.28 | 0.0122 (inactive) | -0.104 | -0.0581
CCCCC(CC)C(O)C1C=CC2C(=O)N(Cc3ccccc3)C(=O)C2N1n1cnnc1 (stereo not given) | 0.168 | -0.367 | -0.0305 | 0.175 | 0.0048 | -0.343 | 1.1 | -0.302 (inactive) | 0.246 | -0.199
CO[C@H]1O[C@H](CO)[C@@H](OC(=O)Nc2cccc(F)c2)[C@H](OC(=O)Nc2ccccc2)[C@@H]1OC(=O)Nc1ccccc1 | -0.139 | 0.995 | 0.185 | 1.17 | 1.51 | 1.51 | 1.19 | 1.17 (inactive) | 0.7 | -0.137
CN(C)CCCCCCNC(=O)[C@@H]1C[C@@H]2C(=O)N[C@@H](Cc3ccccc3)C(=O)N2[C@@H]1c1ccc(O)cc1 | 0.361 | 1.57 | 0.0127 | 0.439 | 0.644 | 1.07 | 1.42 | 3.06 (inactive) | 0.901 | -0.0196
C=CC[C@]1(C(=O)NCc2ccccc2)N=C(c2ccc(OCCCO)cc2)O[C@H]1c1ccccc1N=[N+]=[N-] | -0.158 | 1.46 | 0.282 | 0.399 | 1.13 | 1.24 | 1.04 | -0.71 (inactive) | 1.08 | -0.171
C=C[C@H](C)[C@@H](OC(=O)Nc1ccc(OC)cc1)c1ccc(O)c2ccccc12 | 0.358 | 0.357 | -0.142 | -0.225 | -1.53 | 0.3 | 1.27 | 4.09 (inactive) | -0.344 | -0.37
COCCCNC(=O)[C@]1(CCC(=O)OC(C)(C)C)N=C(c2ccc(OCCCO)cc2)O[C@@H]1c1ccccc1CN=[N+]=[N-] | 0.175 | 1.19 | 0.042 | 1.27 | 0.96 | 0.732 | 1.41 | 4.82 (inactive) | 0.728 | 0.107
C=C(C(=O)CC[C@@H](OC(=O)c1cccnc1)c1ccccc1OCCO)C(C)C | -0.44 | 0.447 | -0.119 | 0.0736 | 0.151 | 0.21 | 0.624 | -0.151 (inactive) | 0.0397 | 0.0156
[N-]=[N+]=NCc1ccccc1C[C@]1(C(=O)N2CCCCC2)N=C(c2ccc(OCCCO)cc2)O[C@H]1c1ccccc1N=[N+]=[N-] | 0.643 | 0.133 | 0.158 | 0.816 | 1.3 | 1.57 | 1.1 | -1.99 (inactive) | 0.637 | -0.233
CN1C(=O)C2C=CC(C(O)c3ccc([N+](=O)[O-])cc3)N(N3CCCCC3)C2C1=O (stereo not given) | 1.11 | -0.306 | 0.132 | 0.695 | 1.6 | 1.3 | 0.961 | 0.198 (inactive) | 1.36 | -0.365
CC1CC/C=C\[C@H]2OC34C=CCN(Cc5ccccc5)C(=O)[C@H]3N(CCCO)C(=O)[C@@H]4C2C(=O)O1 (stereo not given in full) | 0.291 | 0.141 | -0.118 | -0.365 | -0.557 | 0.909 | 1.48 | 0.242 (inactive) | -0.662 | -0.0645
[N-]=[N+]=NCc1ccccc1[C@@H]1OC(c2ccc(OCCCO)cc2)=N[C@]1(Cc1ccccc1)C(=O)NCC(O)CO (stereo not given in full) | 0.798 | 0.42 | 0.126 | 0.343 | -0.119 | 1.84 | 1.2 | -0.339 (inactive) | 0.421 | 0.132

SMILES | composite z-score [1] | composite z-score [2] | composite z-score [3] | composite z-score [4] | composite z-score [5] | composite z-score [6] | composite z-score [7] | z-score [8] | composite z-score [9] | composite z-score [10]
COC(=O)[C@@]1(Cc2ccc(OC)cc2)[C@H]2c3cc(C(=O)N4CCCC4)n(Cc4ccc(O)c(OC)c4)c3C[C@H]2CN1C(=O)c1ccccc1 | 1.41 | 1.14 | 0.694 | 0.777 | 1.1 | 1.83 | 1.1 | 0.665 (inactive) | 2.28 | 2.44
NCCCCCCNC(=O)[C@@H]1C[C@@H]2C(=O)NCC(=O)N2[C@@H]1c1ccc(O)cc1 | -0.175 | 0.853 | -0.14 | 0.177 | 0.571 | 1.32 | 1.41 | 1.03 (inactive) | 0.703 | -0.207
CCC[C@@H]1C[C@@]1(CCC)[C@@H](NC(=O)c1ccccc1)c1cccc(Cl)c1 | 1.63 | 0.249 | 0.783 | 0.948 | 1.47 | 0.753 | 1.09 | 0.379 (inactive) | 2.29 | 0.53
C=C(/C(=C/C[C@H](OC(C)=O)c1ccc(CO)o1)c1cc(C(=O)OC)ccc1OC)C(C)C | -0.0849 | -0.442 | -0.0637 | 0.597 | 0.102 | -0.306 | 0.53 | -0.601 (inactive) | 0.031 | 0.119
CCCCCCc1nc(-c2cc(C)c(OC)c(C)c2)cc2c1[Si](C(C)C)(C(C)C)OC2 | 0.0546 | -0.375 | -0.0507 | -0.278 | -0.274 | -0.405 | -0.449 | 0.515 (inactive) | -0.272 | 0.35
CCOC(=O)C[C@H]1[C@H](OC(=O)c2cc3ccccc3oc2=O)[C@@H](NC(=O)c2ccccc2)c2cc(OCCCO)ccc2N1C(=O)c1ccc2ccccc2n1 | -0.408 | -0.373 | -0.0878 | 0.8 | 0.889 | 0.0325 | 1.18 | -0.757 (inactive) | 0.312 | -0.0346
CC(=O)n1cc(C(O)C2C=CC3C(=O)N(c4ccccc4)C(=O)C3N2Nc2ccc([N+](=O)[O-])cc2)c2ccccc21 (stereo not given) | 0.889 | 1.44 | -0.0605 | -0.0938 | 1.24 | 1.23 | 1.22 | -0.438 (inactive) | 1.02 | 0.0274
Cc1nc2cc(Br)ccc2c(=O)o1 | -0.296 | -0.185 | -0.158 | 0.497 | 1.1 | 0.226 | 0.861 | 0.845 (inactive) | 1.04 | 0.0383
C=CC[C@]1(C(=O)NCCCOC)N=C(c2ccc(OCCCO)cc2)O[C@H]1c1ccccc1CN=[N+]=[N-] | 1.07 | 0.717 | -0.0981 | 0.807 | 1.49 | 1.3 | 1.08 | 0.373 (inactive) | 0.952 | 0.335
Cc1ccc(N2C(=O)c3ccccc3[C@@H](C(=O)NC3CC3)[C@@H]2c2ccc(CO)cc2)nc1 | 1.17 | -0.78 | -0.149 | -1.26 | -1.63 | -1.14 | 0.058 | 0.554 (inactive) | -0.479 | -0.134
COCCOC(=O)N1C(=O)[C@@]2(c3cc(C#Cc4ccc(OC)cc4)ccc31)[C@H](c1ccccc1OCCO)N1[C@H](c3ccccc3)[C@H](c3ccccc3)OC(=O)[C@H]1[C@@H]2C(=O)NC[C@H](O)c1ccccc1 | -0.532 | 0.579 | -0.0744 | 0.514 | 1.09 | 1.12 | 1.3 | 0.19 (inactive) | 0.499 | -0.0346
C=C(COC)/C(=C/C[C@@H](OC(=O)c1ccncc1)c1ccc(CO)o1)c1cc(C(=O)OC)ccc1OC | -0.496 | 0.699 | -0.0451 | 0.833 | 1.38 | 0.97 | 1.26 | -1.38 (inactive) | 0.458 | -0.0994
CC(C)C[C@@H]1NC(=O)[C@H](C(C)C)NC(=O)[C@@]23C(=O)N[C@@H](Cc4ccccc4)C2[C@H](C)[C@@]2(C)O[C@H]2C3/C=C/CC/C=C/CNC1=O (stereo not given in full) | -0.368 | 0.0032 | -0.144 | 0.518 | 0.729 | 0.133 | 1.02 | -0.537 (inactive) | 0.0815 | -0.0061
O=C(NCCN1CCOCC1)[C@@H]1c2ccccc2C(=O)N(C2CCCCC2)[C@H]1c1ccc(CO)cc1 | 0.64 | -0.324 | -0.0616 | -0.413 | -0.194 | 0.96 | 0.872 | -0.658 (inactive) | 0.106 | -0.271
COC(=O)[C@@]1(Cc2ccccc2)[C@H]2c3cc(C(=O)N4CCCC4)n(Cc4ccc(S(C)(=O)=O)cc4)c3C[C@H]2CN1C(=O)c1ccccc1 | 1 | 0.0844 | 0.371 | -0.0015 | 1.68 | 1.66 | 1.31 | 1.45 (inactive) | 1.23 | 0.939
CCOC(=O)C[C@H]1[C@H](OC(=O)c2ccc(C(=O)c3ccccc3)cc2)[C@@H](NC(=O)c2ccc3ccccc3n2)c2cc(OCCCO)ccc2N1C(=O)c1ccccc1 | -0.384 | 0.264 | 0.0498 | 1.03 | 0.454 | 0.45 | 0.975 | 0.823 (inactive) | 0.493 | -0.243
